Reference: PubChem BioAssay (NCATS)
Records with an inconclusive call do not appear. Active and inactive are the calls of the source. The call rests on the fitted dose curve; in most records, active means well fitted curve in the direction sought with a large enough effect; inconclusive means small, poorly fitted or top-dose-only effect, or another doubt; inactive means no such curve, though single readings can be large; an effect the other way counts as inactive or inconclusive.

target: Glutaminase kidney isoform, mitochondrial (Homo sapiens) (UniProt O94925); test: qHTS for Inhibitors of Glutaminase (GLS): LOPAC Validation (AID 624146); settings: glutaminase enzyme activity inhibition; series mostly up to 46.1 µM; activity change, negative = inhibition: at the top concentration; further: nearly all actives have a fitted effect of over 60% in size;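 on activity change, negative = inhibition: glutamate product detected by oxidase and peroxidase coupled Amplex red fluorescence gain; on the % scale 0 is the no-effect control and ±100 the full control effect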
Outline: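 Two-point fluorescence kinetic (t0, 30 min RT) for hKGA; glutamate detected via glutamate oxidase–HRP–Amplex Red. Substrate: 1 mM L-glutamine solution; buffer 45 mM KH2PO4, pH 8.2.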
Potency means the concentration at half of the fitted maximal effect.

Chain of Glutaminase kidney isoform, mitochondrial (Homo sapiens) (O94925 whole entry, looked up, canonical isoform): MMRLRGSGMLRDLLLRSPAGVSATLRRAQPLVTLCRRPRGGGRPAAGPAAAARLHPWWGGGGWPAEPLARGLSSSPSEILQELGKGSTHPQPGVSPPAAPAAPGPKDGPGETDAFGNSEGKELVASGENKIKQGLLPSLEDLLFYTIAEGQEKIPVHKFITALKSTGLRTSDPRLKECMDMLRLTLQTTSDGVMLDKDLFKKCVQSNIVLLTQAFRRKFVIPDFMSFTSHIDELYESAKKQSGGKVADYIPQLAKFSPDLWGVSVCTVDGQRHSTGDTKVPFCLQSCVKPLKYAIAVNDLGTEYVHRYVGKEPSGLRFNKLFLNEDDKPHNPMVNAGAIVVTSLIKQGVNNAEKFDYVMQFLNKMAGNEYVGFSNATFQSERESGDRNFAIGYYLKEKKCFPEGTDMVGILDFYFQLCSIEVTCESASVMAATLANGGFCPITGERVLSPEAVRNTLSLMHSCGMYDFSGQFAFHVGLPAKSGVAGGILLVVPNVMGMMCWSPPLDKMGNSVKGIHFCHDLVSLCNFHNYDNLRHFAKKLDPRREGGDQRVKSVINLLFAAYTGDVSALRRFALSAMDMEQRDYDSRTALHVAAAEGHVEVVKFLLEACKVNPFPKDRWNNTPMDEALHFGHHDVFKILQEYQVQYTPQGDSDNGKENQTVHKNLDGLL

Compound	activity change, negative = inhibition	Potency
CC(COc1ccc(/C=C/c2ccccc2)cc1)[N+](C)(C)C (centres undefined)	6.13% (inactive)	
c1ccc(-c2ccccn2)nc1	-8.12% (inactive)	
Fc1ccc(C(OCCCc2cnc[nH]2)c2ccc(F)cc2)cc1	-18.4% (inactive)	
COc1cc2nc(N3CCN(C(=O)OCc4ccccc4)C(C(=O)NC(C)(C)C)C3)nc(N)c2cc1OC (centres undefined)	-7.86% (inactive)	
O=C(O)CC1CC(c2ccccc2)=NO1 (centres undefined)	60.8% (inactive)	
COc1cc(SC)ccc1C(=O)N1CCC(Cc2ccccc2)CC1	-7.46% (inactive)	
Cc1cc2c(cc1Cl)N(C(=O)Nc1ccc(Oc3cccnc3C)nc1)CC2	-5.17% (inactive)	
NCCNC(=O)c1ncsc1-c1cccc(F)c1	-5.93% (inactive)	
Clc1ccc(N2CCN(Cc3cc4ccccn4n3)CC2)cc1	-4.96% (inactive)	
CCCN(CC1CC1)c1nc(C)nc(Nc2c(Cl)cc(Cl)cc2Cl)c1Cl	3.03% (inactive)	
O=c1[nH]c2cc([N+](=O)[O-])c([N+](=O)[O-])cc2[nH]c1=O	-17.1% (inactive)	
CC(=O)SCC[N+](C)(C)C	-20.9% (inactive)	
Cc1nc2sccn2c(=O)c1CCN1CCC(=C(c2ccccc2)c2ccc(F)cc2)CC1	36% (inactive)	
CCOC(=O)C1=C(C)NC(C)=C(C(=O)OCC)C1c1c(F)c(F)c(F)c(F)c1F	-44.4% (inactive)	
O=Nc1ccc2oc(=O)ccc2c1		10 µM (active)
CCCCN1CCC(n2c(=O)[nH]c3ccccc32)CC1	0.655% (inactive)	
Cc1cc(NC2CCCCC2)nc(-n2nc(C)cc2C)n1	-8.08% (inactive)	
Nc1ncnc2c1ncn2[C@@H]1O[C@H](COP(=O)(O)CP(=O)(O)OP(=O)(O)O)[C@@H](O)[C@H]1O	1.78% (inactive)	
NC[C@@H]1O[C@H](C23CC4CC(CC(C4)C2)C3)Cc2c1ccc(O)c2O	126% (inactive)	

Compound	activity change, negative = inhibition	Potency
COc1cccc(OC)c1OCCNCC1COc2ccccc2O1 (centres undefined)	-21.7% (inactive)	
CCc1c(C(=O)NCCc2ccc(N3CCCCC3)cc2)[nH]c2ccc(Cl)cc12	-20.7% (inactive)	
COc1ccccc1N1CCN(CCN(C(=O)c2ccc(I)cc2)c2ccccn2)CC1	-16.4% (inactive)	
CN1CCc2ccccc2Cc2[nH]c3ccccc3c2CC1		8.91 µM (active)
CN1CCc2cc(NC(=O)Nc3cccnc3)ccc21	-21.5% (inactive)	
OC[C@H]1O[C@@H](n2cnc3c(NC4CCCC4)ncnc32)[C@H](O)[C@@H]1O	-0.555% (inactive)	
OC[C@H]1O[C@@H](n2cnc3c(Nc4ccccc4)ncnc32)[C@H](O)[C@@H]1O	37.6% (inactive)	
CNCC[C@H](Oc1ccc(C(F)(F)F)cc1)c1ccccc1	-2.13% (inactive)	
COc1ccccc1CNCCCCCCNCCCCCCCCNCCCCCCNCc1ccccc1OC	-13.3% (inactive)	
Nc1nc(SCc2ccc([N+](=O)[O-])cc2)c2ncn([C@@H]3O[C@H](CO)[C@@H](O)[C@H]3O)c2n1	-1.35% (inactive)	
C[N+](C)(C)CCOP(=O)(O)OP(=O)([O-])OC[C@H]1O[C@@H](n2ccc(N)nc2=O)[C@H](O)[C@@H]1O	-6.36% (inactive)	
Cc1ccc(O)c(N=Nc2ccccc2)n1	-12.3% (inactive)	
O=C1O/C(=C/Br)CCC1c1cccc2ccccc12 (centres undefined)	26% (inactive)	
CSc1ccccc1N1CCN(CCCCCC(=O)NC2CCCc3ccccc32)CC1 (centres undefined)	20.2% (inactive)	
O=C(c1ccc(OCCCc2cnc[nH]2)cc1)C1CC1	-26.2% (inactive)	
CC(=O)N[C@H](C(=O)O)C(C)(C)SN=O	-9.54% (inactive)	
Nc1ncnc2c1c(I)cn2[C@@H]1C[C@H](N)[C@@H](O)[C@H]1O	-4.77% (inactive)	
O=C(O)c1cc(=O)c2c(Cl)cc(Cl)cc2[nH]1	7.62% (inactive)	

tested on: not listed separately; test: qHTS of Trypanosoma Brucei Inhibitors: LOPAC Validation (AID 624147); settings: purified enzyme assay, luminescence, 45 min; series mostly up to 57.5 µM; activity change, negative = inhibition: at the top concentration; on activity change, negative = inhibition: 0% is about no effect
Outline: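 ADP (130 uM final) triggers the TbPYK reaction after compound addition; incubation is 45 min at room temperature. Kinase-Glo Plus is then added and luminescence imaged. Normalized data are fitted to concentration-effect curves.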

Compound	activity change, negative = inhibition	Potency
CC(COc1ccc(/C=C/c2ccccc2)cc1)[N+](C)(C)C (centres undefined)	-23% (inactive)	
c1ccc(-c2ccccn2)nc1	4.83% (inactive)	
Fc1ccc(C(OCCCc2cnc[nH]2)c2ccc(F)cc2)cc1	-10% (inactive)	
COc1cc2nc(N3CCN(C(=O)OCc4ccccc4)C(C(=O)NC(C)(C)C)C3)nc(N)c2cc1OC (centres undefined)	-5.52% (inactive)	
O=C(O)CC1CC(c2ccccc2)=NO1 (centres undefined)	-6.81% (inactive)	
COc1cc(SC)ccc1C(=O)N1CCC(Cc2ccccc2)CC1	-2.71% (inactive)	
Cc1cc2c(cc1Cl)N(C(=O)Nc1ccc(Oc3cccnc3C)nc1)CC2	-11.8% (inactive)	
NCCNC(=O)c1ncsc1-c1cccc(F)c1	-16.5% (inactive)	
Clc1ccc(N2CCN(Cc3cc4ccccn4n3)CC2)cc1	2.12% (inactive)	
CCCN(CC1CC1)c1nc(C)nc(Nc2c(Cl)cc(Cl)cc2Cl)c1Cl	6.85% (inactive)	
O=c1[nH]c2cc([N+](=O)[O-])c([N+](=O)[O-])cc2[nH]c1=O	-5.87% (inactive)	
CC(=O)SCC[N+](C)(C)C	-14% (inactive)	
Cc1nc2sccn2c(=O)c1CCN1CCC(=C(c2ccccc2)c2ccc(F)cc2)CC1	-7.5% (inactive)	
CCOC(=O)C1=C(C)NC(C)=C(C(=O)OCC)C1c1c(F)c(F)c(F)c(F)c1F	-14.3% (inactive)	
O=Nc1ccc2oc(=O)ccc2c1	-19.3% (inactive)	
CCCCN1CCC(n2c(=O)[nH]c3ccccc32)CC1	-7.43% (inactive)	
Cc1cc(NC2CCCCC2)nc(-n2nc(C)cc2C)n1	-3.37% (inactive)	
Nc1ncnc2c1ncn2[C@@H]1O[C@H](COP(=O)(O)CP(=O)(O)OP(=O)(O)O)[C@@H](O)[C@H]1O	-13.5% (inactive)	
NC[C@@H]1O[C@H](C23CC4CC(CC(C4)C2)C3)Cc2c1ccc(O)c2O	-3.81% (inactive)	

Compound	activity change, negative = inhibition	Potency
COc1cccc(OC)c1OCCNCC1COc2ccccc2O1 (centres undefined)	-2.07% (inactive)	
CCc1c(C(=O)NCCc2ccc(N3CCCCC3)cc2)[nH]c2ccc(Cl)cc12	-7.62% (inactive)	
COc1ccccc1N1CCN(CCN(C(=O)c2ccc(I)cc2)c2ccccn2)CC1	-2.58% (inactive)	
CN1CCc2ccccc2Cc2[nH]c3ccccc3c2CC1	-12.5% (inactive)	
CN1CCc2cc(NC(=O)Nc3cccnc3)ccc21	-9.23% (inactive)	
OC[C@H]1O[C@@H](n2cnc3c(NC4CCCC4)ncnc32)[C@H](O)[C@@H]1O	-5.2% (inactive)	
OC[C@H]1O[C@@H](n2cnc3c(Nc4ccccc4)ncnc32)[C@H](O)[C@@H]1O	-6.2% (inactive)	
CNCC[C@H](Oc1ccc(C(F)(F)F)cc1)c1ccccc1	-5.02% (inactive)	
COc1ccccc1CNCCCCCCNCCCCCCCCNCCCCCCNCc1ccccc1OC	-7.37% (inactive)	
Nc1nc(SCc2ccc([N+](=O)[O-])cc2)c2ncn([C@@H]3O[C@H](CO)[C@@H](O)[C@H]3O)c2n1	1.46% (inactive)	
C[N+](C)(C)CCOP(=O)(O)OP(=O)([O-])OC[C@H]1O[C@@H](n2ccc(N)nc2=O)[C@H](O)[C@@H]1O	7.27% (inactive)	
Cc1ccc(O)c(N=Nc2ccccc2)n1		19 µM (active)
O=C1O/C(=C/Br)CCC1c1cccc2ccccc12 (centres undefined)	-10.1% (inactive)	
CSc1ccccc1N1CCN(CCCCCC(=O)NC2CCCc3ccccc32)CC1 (centres undefined)	-5.56% (inactive)	
O=C(c1ccc(OCCCc2cnc[nH]2)cc1)C1CC1	3.64% (inactive)	
CC(=O)N[C@H](C(=O)O)C(C)(C)SN=O	-4.43% (inactive)	
Nc1ncnc2c1c(I)cn2[C@@H]1C[C@H](N)[C@@H](O)[C@H]1O	-13.7% (inactive)	
O=C(O)c1cc(=O)c2c(Cl)cc(Cl)cc2[nH]1	-9.15% (inactive)	
